Measured values reported in PubChem BioAssay (EPA / NIEHS).
Results filed as inconclusive are left out. Activity calls are given as the source filed them. How the source made its calls, unless noted: active means hit-call score of the fitted dose curve at least 0.9, where 1 is the maximum; inactive means score below 0.9.

Experiments:
[1] = molecular target: Retinoic acid receptor RXR-alpha (Homo sapiens) (UniProt P19793); test: ATG_RXRa_TRANS: Attagene TRANS-FACTORIAL HepG2 Assay for human Retinoid X Receptor alpha (RXRa) (AID 2283012; active means hit-call score of the fitted dose curve at least 0.9, where 1 is the maximum)
Chain of Retinoic acid receptor RXR-alpha (Homo sapiens) (P19793 whole entry, looked up, the tested form may be a part): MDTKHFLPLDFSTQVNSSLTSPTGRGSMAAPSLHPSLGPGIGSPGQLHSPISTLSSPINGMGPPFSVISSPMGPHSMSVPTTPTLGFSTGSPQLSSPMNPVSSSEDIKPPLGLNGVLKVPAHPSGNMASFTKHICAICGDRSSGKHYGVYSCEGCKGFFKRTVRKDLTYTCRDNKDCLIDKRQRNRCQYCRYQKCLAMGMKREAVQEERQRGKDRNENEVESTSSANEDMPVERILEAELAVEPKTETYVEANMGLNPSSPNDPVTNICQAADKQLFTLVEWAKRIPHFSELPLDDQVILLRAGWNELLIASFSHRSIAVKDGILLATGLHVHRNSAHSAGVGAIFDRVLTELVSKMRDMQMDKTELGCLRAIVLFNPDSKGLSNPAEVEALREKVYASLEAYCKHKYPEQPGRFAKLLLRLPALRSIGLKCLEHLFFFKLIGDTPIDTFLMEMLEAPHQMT
How it was run: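 HepG2 cells transiently transfected with multiplexed GAL4-UAS reporter units and chimeric NR-GAL4 fusions, dosed 24 h. Reporter mRNA measured by RT-PCR, FAM labelling, HpaI digestion and capillary electrophoresis; gain-of-signal fitted relative to DMSO baseline.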

[2] = molecular target: human Retinoid X Receptor beta (RXRb), RXRB (gene 6257) (UniProt P28702); test: ATG_RXRb_TRANS: Attagene TRANS-FACTORIAL HepG2 Assay for human Retinoid X Receptor beta (RXRb) (AID 2283013; active means hit-call score of the fitted dose curve at least 0.9, where 1 is the maximum)
Chain of human Retinoid X Receptor beta (RXRb), RXRB (gene 6257) (P28702 whole entry, looked up, the tested form may be a part): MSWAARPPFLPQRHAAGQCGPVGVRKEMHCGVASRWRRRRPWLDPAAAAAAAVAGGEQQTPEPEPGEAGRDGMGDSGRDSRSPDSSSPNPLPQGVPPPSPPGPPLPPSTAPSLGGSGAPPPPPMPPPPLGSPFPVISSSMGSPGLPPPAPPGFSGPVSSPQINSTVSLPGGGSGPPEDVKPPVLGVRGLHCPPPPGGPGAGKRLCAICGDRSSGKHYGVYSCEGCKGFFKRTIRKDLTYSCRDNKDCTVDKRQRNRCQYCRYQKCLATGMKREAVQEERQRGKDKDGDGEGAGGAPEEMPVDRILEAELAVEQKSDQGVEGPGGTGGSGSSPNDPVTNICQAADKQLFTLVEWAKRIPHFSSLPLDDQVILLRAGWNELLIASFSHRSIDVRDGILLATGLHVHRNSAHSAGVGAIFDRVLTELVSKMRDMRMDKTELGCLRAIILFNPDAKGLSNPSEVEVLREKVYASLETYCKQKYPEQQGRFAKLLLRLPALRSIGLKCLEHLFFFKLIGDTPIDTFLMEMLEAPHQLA
How it was run: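 HepG2 cells transiently transfected with multiplexed reporter units driven by GAL4-UAS and exogenous chimeric NR-Gal4 proteins; treated 24 h. Reporter mRNA measured by RT-PCR, 6-FAM labelling and capillary electrophoresis; gain-of-signal fitted versus DMSO baseline.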

[3] = read-out: E-selectin (Homo sapiens) (UniProt P16581); test: BSK_3C_Eselectin: BioMAP Diversity Plus: 3C Assay for Eselectin Biomarker Activity (AID 2283015); settings: primary human endothelial cells (HUVEC); actives raise or lower the signal;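 further: cell surface E-selectin protein quantified by ELISA 24 h after dosing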
How it was run: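 ELISA read-out of E-selectin on endothelial monolayers after 24 h chemical treatment. Human umbilical vein primary cells served as the system, with DMSO defining baseline activity for bidirectional fitting.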

[4] = read-out: Interleukin-1 alpha (IL1a), IL1A (gene 3552); test: BSK_BE3C_IL1a: BioMAP Diversity Plus: BE3C Assay for Interleukin-1 alpha (IL1a) Biomarker Activity (AID 2283016); settings: primary human bronchial epithelial cells; actives raise or lower the signal
How it was run: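 Human primary bronchial epithelial cells (BE3C system) were dosed with compound and IL-1a measured by ELISA 24 h later. Activity was fitted bidirectionally against DMSO baseline; cytotoxicity was tracked in parallel cultures by SRB total-protein staining.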

[5] = read-out: Monocyte Chemoattractant Protein-1 (MCP1), CCL2 (gene 6347); test: BSK_3C_MCP1: BioMAP Diversity Plus: 3C Assay for Monocyte Chemoattractant Protein-1 (MCP1) Biomarker Activity (AID 2283017); settings: primary human endothelial cells (HUVEC); actives raise or lower the signal
How it was run: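 ELISA read-out of MCP-1 from human umbilical vein endothelial cell cultures harvested 24 h post-dosing. Gain or loss of signal was fitted relative to DMSO.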

[6] = read-out: Human Leukocyte Antigen - DR isotype (HLADR), HLA-DRA (gene 3122); test: BSK_3C_HLADR: BioMAP Diversity Plus: 3C Assay for Human Leukocyte Antigen - DR isotype (HLADR) Biomarker Activity (AID 2283019); settings: primary human endothelial cells (HUVEC); actives raise or lower the signal
How it was run: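 ELISA readout of surface HLA-DR on human umbilical vein endothelium, taken 24 h after chemical treatment. Gain- and loss-of-signal were both fitted relative to DMSO.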

[7] = read-out: Interleukin-8 (IL8), CXCL8 (gene 3576); test: BSK_3C_IL8: BioMAP Diversity Plus: 3C Assay for Interleukin-8 (IL8) Biomarker Activity (AID 2283020); settings: primary human endothelial cells (HUVEC); actives raise or lower the signal
How it was run: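 Primary human umbilical vein endothelial cells (3C system) were exposed to test chemical for 24 h, then IL-8 was quantified by ELISA. Responses were fitted bidirectionally against DMSO vehicle as baseline.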

[8] = read-out: Monokine induced gamma interferon (MIG), CXCL9 (gene 4283); test: BSK_3C_MIG: BioMAP Diversity Plus: 3C Assay for Monokine induced gamma interferon (MIG) Biomarker Activity (AID 2283021); settings: primary human endothelial cells (HUVEC); actives raise or lower the signal;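 on AC50: MIG protein level measured by immunoassay in the treated endothelial cultures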
How it was run: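 Primary human umbilical vein endothelial cells in the 3C system were exposed to chemical for 24 h, after which MIG was quantified by ELISA. Activity was fitted bidirectionally against DMSO as negative control and baseline.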

[9] = molecular target: human Vitamin D Receptor (VDR), VDR (gene 7421) (UniProt P11473); test: ATG_VDR_TRANS: Attagene TRANS-FACTORIAL HepG2 Assay for human Vitamin D Receptor (VDR) (AID 2283022; active means hit-call score of the fitted dose curve at least 0.9, where 1 is the maximum)
Chain of human Vitamin D Receptor (VDR), VDR (gene 7421) (P11473 whole entry, looked up, the tested form may be a part): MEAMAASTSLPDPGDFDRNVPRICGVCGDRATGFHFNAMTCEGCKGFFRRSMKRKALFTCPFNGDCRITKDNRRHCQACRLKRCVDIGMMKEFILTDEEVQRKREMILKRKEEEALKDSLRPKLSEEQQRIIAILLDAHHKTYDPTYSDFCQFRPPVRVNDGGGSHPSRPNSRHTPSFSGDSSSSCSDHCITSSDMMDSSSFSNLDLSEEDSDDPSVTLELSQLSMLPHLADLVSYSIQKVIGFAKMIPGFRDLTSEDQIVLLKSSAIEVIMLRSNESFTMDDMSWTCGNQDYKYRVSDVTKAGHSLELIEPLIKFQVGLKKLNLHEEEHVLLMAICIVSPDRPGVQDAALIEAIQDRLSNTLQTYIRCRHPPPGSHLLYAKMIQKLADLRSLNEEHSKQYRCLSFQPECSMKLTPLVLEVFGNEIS
How it was run: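 Steps: transfect HepG2 with GAL4-UAS-driven reporter constructs; dose compounds 24 h; isolate RNA, reverse-transcribe, PCR-amplify with 6-FAM-labelled primer extension and HpaI digestion; quantify fragments by capillary electrophoresis relative to DMSO.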

[10] = BSK_3C_SRB: Viability Assessment in the BioMAP Diversity Plus: 3C Assay (AID 2283023); settings: primary human endothelial cells (HUVEC);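 further: fitted both ways against DMSO so a hit may be signal rise or drop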
How it was run: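 Absorbance at 560 nm of sulforhodamine B-stained (0.1%) total protein served as a cytotoxicity readout in human umbilical vein endothelial cells, 24 h after chemical treatment. Signal was fitted bidirectionally relative to DMSO.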

[11] = read-out: Matrix Metallopeptidase 1 (MMP1), MMP1 (gene 4312); test: BSK_BE3C_MMP1: BioMAP Diversity Plus: BE3C Assay for Matrix Metallopeptidase 1 (MMP1) Biomarker Activity (AID 2283024); settings: primary human bronchial epithelial cells; actives raise or lower the signal
How it was run: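 Primary human bronchial epithelial cells were dosed with test chemicals, and MMP1 levels were measured by ELISA 24 h later. Data were fitted bidirectionally against DMSO as the negative control and activity baseline.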

[12] = BSK_3C_Vis: BioMAP Diversity Plus: 3C Assay for Morphology Visualization (AID 2283025); settings: primary human endothelial cells (HUVEC);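 further: fitted both ways so gain or loss versus DMSO counts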
How it was run: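 Human umbilical vein endothelial cells in the 3C system were imaged by light microscopy 24 h after chemical dosing to record cell morphology. Activity was fitted bidirectionally against DMSO as negative control and baseline; the endpoint serves as a background control.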

[13] = read-out: Pselectin, SELP (gene 6403); test: BSK_4H_Pselectin: BioMAP Diversity Plus: 4H Assay for Pselectin Biomarker Activity (AID 2283026); settings: primary human endothelial cells (HUVEC); actives raise or lower the signal
How it was run: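 Primary human umbilical vein endothelial cells were exposed to test chemical for 24 h, then cell-surface P-selectin was quantified by ELISA. Activity was fitted bidirectionally against DMSO as negative control and baseline.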

[14] = BSK_4H_SRB: Viability Assessment in the BioMAP Diversity Plus: 4H Assay (AID 2283027); settings: primary human endothelial cells (HUVEC);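 further: cells exposed to compound for 24 h before staining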;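 on AC50: curves fitted both ways versus DMSO so AC50 may be loss or gain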
How it was run: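 Human umbilical vein endothelial cells, 24 h after chemical dosing; total protein measured by 0.1% sulforhodamine B staining after 10% TCA fixation, read at 560 nm. Bidirectional fitting against DMSO.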

[15] = BSK_BE3C_SRB: Viability Assessment in the BioMAP Diversity Plus: BE3C Assay (AID 2283028); settings: primary human bronchial epithelial cells;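 on AC50: fitted both ways so AC50 may mark signal gain or loss versus DMSO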
How it was run: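 Cells (human bronchial epithelial, primary) are treated with chemicals, and after 24 h the parallel cultures are fixed in 10% TCA. These are then stained with 0.1% SRB and read at 560 nm. Gain or loss of signal is fitted relative to DMSO.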

[16] = read-out: Thrombomodulin, THBD (gene 7056); test: BSK_3C_Thrombomodulin: BioMAP Diversity Plus: 3C Assay for Thrombomodulin Biomarker Activity (AID 2283029); settings: primary human endothelial cells (HUVEC); actives raise or lower the signal
How it was run: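 Primary human umbilical vein endothelial cells (3C system) were exposed to chemical for 24 h, then thrombomodulin levels were measured by ELISA. Activity was fitted bidirectionally against the DMSO negative control as baseline.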

[17] = read-out: Urokinase-type plasminogen activator receptor (uPAR), PLAUR (gene 5329); test: BSK_4H_uPAR: BioMAP Diversity Plus: 4H Assay for Urokinase-type plasminogen activator receptor (uPAR) Biomarker Activity (AID 2283030); settings: primary human endothelial cells (HUVEC); actives raise or lower the signal
How it was run: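 Cell-surface uPAR ELISA signal, measured 24 h after dosing human umbilical vein endothelial cells, was analyzed with bidirectional fitting relative to DMSO. Parallel SRB staining of total protein tracked overt cytotoxicity.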

[18] = read-out: Monocyte Chemoattractant Protein-1 (MCP1), CCL2 (gene 6347); test: BSK_4H_MCP1: BioMAP Diversity Plus: 4H Assay for Monocyte Chemoattractant Protein-1 (MCP1) Biomarker Activity (AID 2283018); settings: primary human endothelial cells (HUVEC); actives raise or lower the signal
How it was run: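 Human umbilical vein endothelial cells (4H system) dosed with chemical; MCP-1 measured by ELISA 24 h after dosing. Bidirectional curve fitting against DMSO negative control as baseline; parallel SRB total-protein staining tracks overt cytotoxicity.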

[19] = molecular target: human RAR-related Orphan Receptor gamma (RORg), RORC (gene 6097) (UniProt P51449); test: ATG_RORg_TRANS: Attagene TRANS-FACTORIAL HepG2 Assay for human RAR-related Orphan Receptor gamma (RORg) (AID 2283011; active means hit-call score of the fitted dose curve at least 0.9, where 1 is the maximum)
Chain of human RAR-related Orphan Receptor gamma (RORg), RORC (gene 6097) (P51449 whole entry, looked up, the tested form may be a part): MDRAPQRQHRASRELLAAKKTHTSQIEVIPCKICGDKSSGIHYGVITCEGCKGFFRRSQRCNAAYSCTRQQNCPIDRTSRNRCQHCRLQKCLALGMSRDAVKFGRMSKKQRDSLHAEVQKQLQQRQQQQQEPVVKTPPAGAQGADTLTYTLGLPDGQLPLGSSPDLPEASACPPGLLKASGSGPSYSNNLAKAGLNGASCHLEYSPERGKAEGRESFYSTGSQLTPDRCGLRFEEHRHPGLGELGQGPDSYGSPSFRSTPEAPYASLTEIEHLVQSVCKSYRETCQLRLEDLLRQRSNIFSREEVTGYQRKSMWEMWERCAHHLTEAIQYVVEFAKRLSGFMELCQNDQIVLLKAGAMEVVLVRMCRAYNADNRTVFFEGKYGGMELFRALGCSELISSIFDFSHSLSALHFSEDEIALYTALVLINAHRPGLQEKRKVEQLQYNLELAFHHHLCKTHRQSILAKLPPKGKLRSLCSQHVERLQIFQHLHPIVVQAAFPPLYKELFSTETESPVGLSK
How it was run: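 First, HepG2 liver cells were transfected with GAL4-UAS-driven reporter constructs and the RORg-Gal4 fusion. Next, they were treated with chemical for 24 h. Finally, reporter mRNA was quantified by RT-PCR and capillary electrophoresis, with upward activity fitted against DMSO.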

[20] = molecular target: human Thyroid Receptor alpha (THRa1), THRA (gene 7067) (UniProt P10827); test: ATG_THRa1_TRANS: Attagene TRANS-FACTORIAL HepG2 Assay for human Thyroid Receptor alpha (THRa1) (AID 2283014; active means hit-call score of the fitted dose curve at least 0.9, where 1 is the maximum)
Chain of human Thyroid Receptor alpha (THRa1), THRA (gene 7067) (P10827 whole entry, looked up, the tested form may be a part): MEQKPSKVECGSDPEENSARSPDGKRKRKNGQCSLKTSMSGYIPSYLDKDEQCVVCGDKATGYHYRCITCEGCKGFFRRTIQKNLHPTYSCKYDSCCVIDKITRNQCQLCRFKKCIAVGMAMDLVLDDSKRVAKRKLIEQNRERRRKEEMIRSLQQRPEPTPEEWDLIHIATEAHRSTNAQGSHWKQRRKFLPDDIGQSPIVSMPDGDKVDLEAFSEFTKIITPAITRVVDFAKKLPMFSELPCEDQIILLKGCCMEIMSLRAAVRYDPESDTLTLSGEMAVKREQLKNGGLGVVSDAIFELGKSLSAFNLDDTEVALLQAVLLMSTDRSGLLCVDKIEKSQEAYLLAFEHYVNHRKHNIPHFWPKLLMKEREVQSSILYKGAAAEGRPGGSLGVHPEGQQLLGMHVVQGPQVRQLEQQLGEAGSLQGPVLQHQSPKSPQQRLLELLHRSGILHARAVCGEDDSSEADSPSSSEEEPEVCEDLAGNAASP
How it was run: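 Reporter transcript induction, read by capillary electrophoresis of 6-FAM-labelled RT-PCR products, reflects activity of a transfected THRa1-Gal4 fusion in HepG2 liver cells. Cells were dosed for 24 h; activity was fitted in the positive direction against DMSO.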

Measured: AC50

Chain of E-selectin (Homo sapiens) (P16581 whole entry, looked up): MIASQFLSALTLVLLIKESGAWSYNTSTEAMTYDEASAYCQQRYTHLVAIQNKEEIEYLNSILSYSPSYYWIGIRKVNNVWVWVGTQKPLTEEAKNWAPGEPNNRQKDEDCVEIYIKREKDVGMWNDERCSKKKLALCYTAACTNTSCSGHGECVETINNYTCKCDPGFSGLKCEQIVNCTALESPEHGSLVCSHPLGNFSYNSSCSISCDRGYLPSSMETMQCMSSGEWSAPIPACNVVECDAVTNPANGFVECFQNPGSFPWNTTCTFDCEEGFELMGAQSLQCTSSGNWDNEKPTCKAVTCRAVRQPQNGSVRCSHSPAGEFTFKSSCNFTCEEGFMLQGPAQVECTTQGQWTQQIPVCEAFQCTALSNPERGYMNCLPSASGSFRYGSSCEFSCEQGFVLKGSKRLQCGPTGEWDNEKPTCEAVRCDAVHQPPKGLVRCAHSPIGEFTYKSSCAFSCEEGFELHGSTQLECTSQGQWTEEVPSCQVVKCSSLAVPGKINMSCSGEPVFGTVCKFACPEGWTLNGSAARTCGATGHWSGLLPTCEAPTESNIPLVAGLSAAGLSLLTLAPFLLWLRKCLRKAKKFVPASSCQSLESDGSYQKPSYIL

C[Si](Cn1cncn1)(c1ccc(F)cc1)c1ccc(F)cc1
active: [10] 17.9 µM | [12] 39 µM
not listed: [18] | [19] | [20]
inactive: all other assays above

CCc1cccc(C)c1N(C(=O)CCl)C(C)COC (centres undefined)
active: [12] 39 µM | [13] 13.6 µM
not listed: [1] | [3] | [19] | [20]
inactive: all other assays above

CCc1cnc(C2=NC(C)(C(C)C)C(=O)N2)c(C(=O)O)c1 (centres undefined)
not listed: [1] | [2] | [3] | [20]
inactive: all other assays above

CC(COc1ccc(Oc2ccccc2)cc1)Oc1ccccn1 (centres undefined)
active: [6] 21 µM | [10] 20 µM
not listed: [1] | [2] | [3] | [20]
inactive: all other assays above

CCOP(=S)(OCC)Oc1cc(C)nc(C(C)C)n1
not listed: [3] | [9] | [18] | [19]
inactive: all other assays above

CCOP(=O)(OCC)Oc1cc(C)nc(C(C)C)n1
active: [6] 20 µM | [12] 39 µM
not listed: [1] | [2] | [9] | [18] | [20]
inactive: all other assays above

CSC1=N[C@@](C)(c2ccccc2)C(=O)N1Nc1ccccc1
active: [6] 5.87 µM | [7] 8.64 µM | [10] 7.26 µM | [14] 2.88 µM
not listed: [3] | [18] | [19]
inactive: all other assays above

CCCOCC(=Nc1ccc(Cl)cc1C(F)(F)F)n1ccnc1
active: [4] 33.5 µM | [5] 30.2 µM | [18] 24.9 µM | [6] 26.8 µM | [7] 33.7 µM | [8] 35.1 µM | [10] 31 µM | [11] 34 µM | [12] 20 µM | [13] 29.8 µM | [14] 29 µM | [15] 20 µM | [16] 35 µM | [17] 36.7 µM
inactive: [1] | [2]
